# An excerpt weighted towards active compounds, which were near 19% of everything screened.
# DT40 TDP1 no CPT: qHTS for Inhibitors of human tyrosyl-DNA phosphodiesterase 1 (TDP1): qHTS in cells in absence of CPT | 15% of 420,000 active | Potency, µM (doses to about 46.2 µM), inactives show at the top dose activity change, negative = growth inhibition, most hits filed as inhibitors | AID 686978, 2013 | DT40 Tdp1-/- hTDP1 cells, no CPT, ATP luminescence, 48 h; also: potency is read from the fitted curve at half-maximal effect; nearly all actives have a fitted effect of over 55% in size
#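 No-CPT arm: Tdp1-/-;hTDP1 DT40 cells (400/well) plus compounds, incubated ≥48 hr at 37 °C. Readout CellTiter-Glo luminescence.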
# HT1080 IDH1KD tx: qHTS for induction of synthetic lethality in tumor cells producing 2HG: qHTS for the HT-1080-IDH1KD cell line. HT-1080 IDH1 knockdown viability, ATP luminescence, 48 h. Potency, µM (highest dose often 46.1 µM), inactives show at the top dose activity, negative = toxicity, hits mostly cytotoxic. 2% of 360,000 active. AID 686971, 2013;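 also: potency is read from the fitted curve at half-maximal effect; 0% = DMSO wells and -100% = cell-free medium wells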
#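 Using the IDH1-knockdown HT-1080 line run in the same batch and compound series as the NT line, viability after 48 h at 37 °C was determined by CellTiter-Glo luminescence and expressed as % activity.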
# DT40 TDP1 CPT: qHTS for Inhibitors of human tyrosyl-DNA phosphodiesterase 1 (TDP1): qHTS in cells in presence of CPT. AID 686979, 2013. chicken DT40 Tdp1-/-;hTDP1 cells + 20 nM CPT, ATP luminescence, 48 h. 12% of 420,000 active. Potency, µM (highest dose often 46.2 µM), without a hit: at the highest dose activity change, negative = growth inhibition, most hits filed as inhibitors; also: potency is read from the fitted curve at half-maximal effect; nearly all actives have a fitted effect of over 55% in size
#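 Chicken DT40 Tdp1-/- cells complemented with human TDP1, 400 cells/well, exposed to compounds plus 20 nM camptothecin for at least 48 h at 37 C; viability read as ATP content by CellTiter-Glo luminescence.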
# HT1080NT lethal: qHTS for induction of synthetic lethality in tumor cells producing 2HG: qHTS for the HT-1080-NT fibrosarcoma cell line. Potency, µM (titrated, usually from 46.1 µM), without a hit: at the top dose activity, negative = less viability, usual class: cytotoxic. HT-1080-NT fibrosarcoma viability, CellTiter-Glo ATP luminescence, 48 h. 1.6% of 360,000 active. AID 686970, 2013;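 also: NT is the 2HG producing partner of a matched IDH1 knockdown line; potency is read from the fitted curve at half-maximal effect; 0% = DMSO-treated cells and -100% = media-only wells without cells; nearly all actives have a fitted effect of over 55% in size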
#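 Read-out is CellTiter-Glo luminescence after 10 minutes at room temperature, following 48 hours' compound treatment of HT-1080-NT cells (750 cells/well, RPMI, 5% FBS, 37 degrees C).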
# uPA surface inh: qHTS for Inhibitors of Cell Surface uPA Generation | cell surface uPA generation assay, qHTS | AID 540303, 2011 | 0.31% of 330,000 active | Potency, µM (doses to about 38.3 µM), for the others: top-dose activity change, negative = inhibition, usual class: inhibitors; active = well fitted inhibition curve with a large enough effect; inconclusive = small, poorly fitted or top-dose-only effect; inactive = no such curve, though single readings can be large or run the other way; tested in mouse RAW 264.7 cells; also: potency is read from the fitted curve at half-maximal effect; nearly all actives have a fitted effect of over 55% in size
# IL-1B inflam inh: qHTS for Inhibitors of Inflammasome Signaling: IL-1-beta AlphaLISA Primary Screen | AID 743279, 2014 | THP-1 LPS/ATP IL-1B secretion, AlphaLISA, 16 h; stronger effect = lower value | activity change, % at 57.5 µM | 4.7% of 360,000 active; in the data active = activity change below about -50%; inconclusive = mostly about -30% to -49%
#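 Secreted IL-1B measured by AlphaLISA bead assay after 16 h compound exposure of THP-1 cells; compounds (final up to 57.5 uM) added 1 h before LPS (250 ng/mL) and ATP (1.25 mM) stimulation; lower signal means less secretion.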
# Active calls of the source: *; i = inactive; ? = inconclusive; · = no result given; [ ] = remark or other dose. Unless noted, calls follow the shape of the dose curve; as a rule, active = well fitted curve in the direction sought with a large enough effect; inconclusive = small, poorly fitted or top-dose-only effect, or another doubt; inactive = no such curve, though single readings can be large; an effect the other way counts as inactive or inconclusive. Unless noted, % is scaled to controls: 0 for no effect and ±100 for the full control effect.
SMILES,DT40 TDP1 no CPT,HT1080 IDH1KD tx,DT40 TDP1 CPT,HT1080NT lethal,uPA surface inh,IL-1B inflam inh
CCOc1cc(Br)c(CC(=O)NC2CCCCCC2)cc1OCC,21µM*,-13%,?,-13%,2%,-5
COc1ccccc1C(=O)NCCC(=O)NCC(c1ccco1)N1CCCC1 (stereo not given),0%,-2%,1%,-2%,5%,9
Cc1ccc(Cn2c(SCC(=O)NCc3ccccc3Cl)nc3ccsc3c2=O)cc1,21µM*,·,?,·,·,·
O=C(NC[C@@H]1CCCO1)c1cccc2c1C(=O)c1ccc(Cl)cc1S2(=O)=O,-14%,2%,-23%,-21%,-6%,-54*
COc1ccc(C2(CNC(=O)c3cccs3)CCOCC2)cc1,-4%,4%,2%,6%,2%,25
O=C(COc1ccccc1Cl)Nc1cccc(S(=O)(=O)NC2=NCCCCC2)c1,?,-19%,?,-9%,-3%,-25
COc1ccc(NC(=O)c2cc(C3CC3)nc3c2c(C)nn3-c2ccccc2)c(OC)c1,?,·,-20%,·,·,·
CCCNC(=O)C1(CC2CC(c3ccccc3)=NO2)CCN(C(=O)c2ccccc2)CC1 (stereo not given),5%,5%,6%,-1%,-8%,16
O=C(Nc1ccc2c(c1)OCCO2)C(CCc1ccccc1)N1CCC(Cc2ccccc2)CC1 (stereo not given),16µM*,-21%,?,-2%,·,-8
CN1CCSc2ccc(C(=O)NCc3cccc(F)c3)cc21,?,8%,?,-13%,23%,-28
C=CCn1c(Sc2ncc([N+](=O)[O-])s2)n[nH]c1=O,0.92µM*,5.2µM*,0.41µM*,5.8µM*,-12%,-103*
CCOc1cc(N2CCOCC2)c(OCC)cc1NC(=O)CN1C(=O)NC(CC(C)C)C1=O (stereo not given),-12%,-12%,-9%,-1%,10%,-12
COc1ccc(S(=O)(=O)Nc2ccccc2C(=O)NCc2cccnc2)cc1OC,9%,7%,1%,9%,2%,19
O=C(NCCO)c1cn(C2CCCN(Cc3cccc(C(F)(F)F)c3)C2)nn1 (stereo not given),-18%,·,-7%[9.04 µM],·,·,·
CC1CCc2c(sc(NC(=O)CCc3nc4ccccc4c(=O)[nH]3)c2C#N)C1 (stereo not given),18µM*,1%,16µM*,0%,5%,13
COc1ccccc1CN(C)CC(=O)Nc1cccc(S(=O)(=O)N2CCCCC2)c1,23µM*,-8%,16µM*,-6%,?,-15
CC(C)C1C(=O)N(Cc2cn(CCC3OCCO3)nn2)CCS(=O)(=O)N1Cc1ccc(-c2ccncc2)cc1 (stereo not given),-28%,-1%,-27%,-4%,·,18
COc1cccc(NC(=O)CSc2nccn2C2CCCC2)c1,?,·,0%,·,·,·
COc1ccccc1C(=O)Nc1nc2nc(C)c(Cc3ccccc3)c(=O)n2[nH]1,-12%,·,-18%,·,·,·
Cc1ccc(C(=O)C(c2ccccc2)N2Cc3ccccc3C2=N)cc1 (stereo not given),8.2µM*,?,10µM*,?,-16%,-81*
CC(=O)c1cccc(NC(=S)NC(=O)c2cncc(Br)c2)c1,?,-1%,13µM*,-7%,-22%,23
Cc1ccc(NC(=O)Cn2nnc(-c3nc(-c4ccncc4)no3)c2N)c(C)c1,13%,·,3%,·,·,·
O=C(N/N=C/c1ccccc1O)C1CC(=O)N(c2ccc(F)cc2)C1 (stereo not given),5.8µM*,?,3.3µM*,?,-4%,89
COc1cc(CN(CCc2c(C)[nH]c3ccc(C)cc23)C(=S)NC(C)(C)C)cc(OC)c1OC,16µM*,-4%,21µM*,-20%,-15%,-25
Cc1cccc(-c2nnc(SCc3cc(=O)c4cccc(Cl)c4[nH]3)n2C)c1,16µM*,·,23µM*,·,·,·
SMILES,DT40 TDP1 no CPT,HT1080 IDH1KD tx,DT40 TDP1 CPT,HT1080NT lethal,uPA surface inh,IL-1B inflam inh
COc1ccc(NC(=O)C(c2ccncc2)n2c(=O)c(-c3ccco3)nc3ccccc32)cc1 (stereo not given),23µM*,?,?,-25%,·,-23
O=C(Nc1nccs1)c1cnc2sccn2c1=O,0%,9%,-1%,2%,·,31
CCCCC1CCC(C(=O)N(CCCC)c2c(N)n(CCCC)c(=O)[nH]c2=O)CC1 (stereo not given),21µM*,-9%,12µM*,-13%,4%,i
Cc1sc(NC(=O)c2ccco2)c(CN2CCN(c3ccccc3)CC2)c1C,10µM*,-10%,15µM*,-12%,10%,-18
CN(C)S(=O)(=O)c1cccc(NC(=O)c2sccc2-c2ccccc2)c1,?,7%,-21%,6%,-21%,-13
CCOc1ccc(CCNC(=O)COC(=O)c2sccc2C)cc1OCC,13µM*,4%,?,3%,-1%,-1
O=C(c1ccco1)N1N=C(c2ccc(Cl)cc2)CC1c1ccco1 (stereo not given),9.2µM*,-3%,18µM*,?,2%,?
O=C(CSc1ccc(Cl)cc1)N1CCN(c2ccc([N+](=O)[O-])cc2Cl)CC1,18µM*,-23%,?,-2%,-5%,-62*
CC(=O)Nc1c(C(=O)Nc2ccccc2F)oc2ccccc12,?,·,-16%,·,·,·
Cc1ccc(N2C3=C(C(=O)CC(C)(C)C3)C(c3cn(C)nc3C)C3=C2CC(C)(C)CC3=O)cc1,13µM*,?,15µM*,-25%,-11%,-25
CCOC(=O)C1CCN(C2CCN(C(=O)c3oc4c(C)c(C)ccc4c3C)CC2)CC1,-26%,-16%,?,?,8%,?
CCN(CC)S(=O)(=O)c1cccc(C(=O)Nc2cc(C)on2)c1,5%,8%,4%,12%,3%,14

# Source: PubChem BioAssay
